Assay outcomes (PubChem BioAssay)
eIF4H FP inh: inhibitors of RNA binding by human eIF4H; Q15056; eIF4H fluorescence polarization binding assay; inhibition, % at 35 µM; 290,000 compounds, 0.94% hits;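 further: calls also rest on retests at 20 µM and on dose response follow-up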
MLLE-PAM2 inh: blocks PAM2 peptide binding to the PABP1 MLLE domain | GST-MLLE / FITC-PAM2 fluorescence polarization | inhibition, % at 20 µM | P11940 | 360,000 compounds, 0.36% hits | AID 588489; in the data active means inhibition above about 35%, passing the limit was not always enough
PABP polyA inh: blocks human PABP binding to poly(A) RNA | P11940 | fluorescence polarization | inhibition, % at 35 µM | 290,000 compounds, 1% hits | AID 2014;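 further: calls also rest on retests at 20 µM and on dose response follow-up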
eIF4E 4G PPI: inhibitors of eIF4E and eIF4G interaction in translation initiation | TR-FRET eIF4E-eIF4GI(517-606) binding, 2 h | inhibition, % at 21.7 µM | 220,000 compounds, 0.37% hits;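 active means inhibition above about 30%, limit read from the data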
PERK inh: blocks human PERK kinase; inhibition, % at 5.6 µM; CHO PERK-DD fusion, SEAP luminescence translation reporter; Q9NZJ5; 220,000 compounds, 0.17% hits;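 active means inhibition above the mean inhibition of all tested compounds plus 3 SD, set separately per screening campaign, cut at about 2.9% in these data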;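 further: PERK kinase domain activated by AP20187 dimerizer at 100 nM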
Large screens that a line does not name were inactive; ! = not active in a repeat; [ ] = remark or other dose. In the library only some 1.6% were active in any assay of this set; here they are far more common. Unless noted, how the calls were made is not given here.

Cc1ccc2sc(C)[n+](CCC(C)S(=O)(=O)[O-])c2c1 (stereo unspecified)	MLLE-PAM2 inh 41
CCOC(=O)C(=CNc1ccc2c(c1)nnn2-c1ccc(Cl)cc1)C(=O)OCC	none
CCOC(=O)CC(NS(=O)(=O)c1ccc2[nH]cc(C(=O)O)c(=O)c2c1)c1ccc(OCC)c(OC)c1 (stereo unspecified)	eIF4H FP inh 79, PABP polyA inh 41 (no result: eIF4E 4G PPI, PERK inh)
Fc1cccc(Cl)c1CNc1ccc(N2CCCC2)cc1	eIF4E 4G PPI 34.7
COC(=O)/C=C1/S/C(=N/N=C/c2ccco2)NC1=O	none
O=C(COc1ccc2c(-c3ccccc3)cc(=O)oc2c1)N[C@@H](Cc1c[nH]c2ccc(O)cc12)C(=O)O	none (no result: eIF4E 4G PPI, PERK inh)
COc1ccc(C(C)=O)cc1CSc1nc2cc(Cl)ccc2o1	eIF4H FP inh 65.2, PABP polyA inh 34.6
NC(=O)c1cccn(Cc2ccc(C(F)(F)F)cc2)c1=O	none
Cc1cc(C)cc(N2C(=O)CC(N3CCOCC3)C2=O)c1 (stereo unspecified)	none
COc1ccc(CN=C2NC(=O)CC(C(=O)Nc3ccc(F)cc3)S2)cc1 (stereo unspecified)	eIF4E 4G PPI 36
CN(C)CCN(C(=O)c1ccc2c(c1)OCCO2)c1nc2c(Cl)cccc2s1	none (no result: eIF4E 4G PPI, PERK inh)
Cc1ccc(S(=O)(=O)/N=C2/NC(=O)/C(=C\c3ccccc3)S2)cc1	none (no result: eIF4H FP inh, PABP polyA inh, eIF4E 4G PPI, PERK inh)
Cc1sc(NC(=O)CCl)c(C(=O)c2ccccc2)c1C	MLLE-PAM2 inh 36.9
COc1cc(C(=O)NC(=S)Nc2ccc(NC(=O)c3ccco3)cc2)cc(OC)c1OC	MLLE-PAM2 inh 36
CCN(CC)c1nc2ccccc2nc1C(C#N)C(=O)NCCc1ccccc1 (stereo unspecified)	eIF4H FP inh 28.6
CCC(=O)NCCCc1nc2ccccc2n1Cc1ccccc1F	PABP polyA inh 63
CC(=O)SC1CC2=CC(=O)CCC2(C)C2CCC3(C)C(CCC34CCC(=O)O4)C12 (stereo unspecified)	none
CNC(=O)COC(=O)c1cc(-c2ccco2)nc2ccccc12	eIF4H FP inh 74, PABP polyA inh 60, eIF4E 4G PPI 38
CCOC(=O)c1c(CSC(=N)N)n(-c2ccc(Br)cc2)c2cc(Br)c(OC(C)=O)cc12	eIF4E 4G PPI 37[fluorescence artefact?]
Cc1noc(C)c1C(=O)NCC(=O)Nc1ccccc1Br	none (no result: eIF4H FP inh, PABP polyA inh, eIF4E 4G PPI, PERK inh)
CN1CCN(C(c2ccccn2)c2cc(Cl)c3cccnc3c2O)CC1 (stereo unspecified)	MLLE-PAM2 inh 43
CC(/C=C1\SC(=S)N(CCC(=O)Nc2ccccc2O)C1=O)=C\c1ccccc1	PABP polyA inh active (no result: eIF4E 4G PPI, PERK inh)
O=C(CSc1ccccn1)N/N=C/c1cc([N+](=O)[O-])ccc1O	none
O=C(N=Nc1c(O)[nH]c2ccc([N+](=O)[O-])cc12)c1ccccc1Cl	PABP polyA inh 6.1
O=C(CC1SC2=NCCN2C1=O)Nc1ccccc1 (stereo unspecified)	none
CCOC(=O)C1=C(N)n2c(s/c(=C/c3ccco3)c2=O)=C(C(=O)OC)C1c1ccco1 (stereo unspecified)	eIF4H FP inh 83, PABP polyA inh 81
COc1cc(C(=S)N2CCOCC2)cc(OC)c1OS(=O)(=O)c1ccc(NC(C)=O)cc1	none
NS(=O)(=O)c1ccc(NCc2c(F)cccc2Cl)cc1	none
CC(=O)N(C1=C(N2CCOCC2)C(=O)c2ccccc2C1=O)c1ccc(C(=O)O)cc1	eIF4E 4G PPI 35.8
C1CC2CN(c3nc4nonc4nc3N3CCSCC3)CCN2C1 (stereo unspecified)	MLLE-PAM2 inh 52
C[C@@H]1CCC2[C@](C)(CO)[C@@H](O)CC[C@]2(C)[C@@]12CC[C@@](CO)(CC(=O)O)O2 (stereo partly specified)	MLLE-PAM2 inh 53 (no result: eIF4E 4G PPI, PERK inh)
CCc1cc2c(=O)nc3n(c2s1)Cc1ccccc1/C3=C(/O)c1ccccc1Cl	none
O=c1cc(O)c(-c2ccc(Cl)cc2)c(Cl)[nH]1	none
NS(=O)(=O)c1ccc(CNC(=O)Cc2cccs2)cc1	eIF4H FP inh 57.7 (no result: eIF4E 4G PPI, PERK inh)
COc1ccc(-c2noc(CSc3nc4ccccc4c(=O)n3-c3ccccc3)n2)cc1OC	none
NS(=O)(=O)c1ccc(NC(=O)C2Cc3ccccc3CN2C(=O)c2ccco2)cc1 (stereo unspecified)	eIF4H FP inh 70, PABP polyA inh 34 (no result: eIF4E 4G PPI, PERK inh)
Cc1ccc(CN2CCN(CC(=O)N3CCC(C(N)=O)CC3)C2=O)cc1	none (no result: eIF4H FP inh, PABP polyA inh, eIF4E 4G PPI)
Cc1ccc(O)c(NC2=C(Cl)C(=O)N(Cc3ccccc3)C2=O)c1	eIF4E 4G PPI 31
Cc1oc(-c2ccc(F)cc2)cc1-c1nn2c(-c3ccco3)nnc2s1	none (no result: eIF4H FP inh, MLLE-PAM2 inh, PABP polyA inh, eIF4E 4G PPI)
N=c1c(C(=O)NC2CCCC2)cc2c(=O)n3ccccc3nc2n1C1CCCC1	none (no result: eIF4E 4G PPI)
COc1cccc2c1C(=O)c1c(O)c3c(c(O)c1C2=O)C[C@@](O)(C(=O)CO)C[C@@H]3O[C@H]1C[C@H](N)[C@H](O)[C@H](C)O1	eIF4H FP inh inconclusive, eIF4E 4G PPI 50.4[fluorescence artefact?]
O=C(C1CCOCC1)N1CCC(CO)(CCc2ccccc2)CC1	none
COc1cc(C(=O)NCC(C)C)cc(OC)c1OC	none
Cc1cn([C@H]2C[C@H](O)[C@@H](CNCc3cc(Cl)ccc3OCc3ccc(Cl)cc3)O2)c(=O)[nH]c1=O	none (no result: eIF4H FP inh, PABP polyA inh, eIF4E 4G PPI, PERK inh)
N#Cc1c(NC(=O)C2CC(c3ccccc3O)=NO2)sc2c1CCC2 (stereo unspecified)	MLLE-PAM2 inh 40
O=C(O)c1cc(-c2ccncc2)nc2ccc(S(=O)(=O)N3CCOCC3)cc12	none
COCCn1c(=N)c(C(=O)NCc2ccco2)cc2c(=O)n3ccccc3nc21	eIF4H FP inh 113, PABP polyA inh 79 (no result: eIF4E 4G PPI)
CCOc1cc(/C=C2\C(=O)N(c3nc(-c4ccc(Br)cc4)cs3)N=C2c2ccccc2)ccc1O	eIF4H FP inh 84
CCCCC1(C(=O)OCC)CC(CN2CCOCC2)OC1=O (stereo unspecified)	eIF4H FP inh active, PABP polyA inh 87.9 (no result: PERK inh)
O=C(NC(=S)Nc1cccc(O)c1)c1cncc(Br)c1	MLLE-PAM2 inh 41.6 (no result: eIF4H FP inh, PABP polyA inh, eIF4E 4G PPI, PERK inh)
O=C(NC(=S)Nc1nc(-c2ccccc2)cs1)c1cncc(Br)c1	MLLE-PAM2 inh 45
COc1cc(C(=O)NNC(=O)C2CC=CCC2C(=O)O)cc(OC)c1OC (stereo unspecified)	eIF4E 4G PPI 30[fluorescence artefact?]
CC(C)CNC(=O)COC(=O)c1c2c(nc3ccccc13)/C(=C\c1cccs1)CC2	none (no result: eIF4H FP inh, PABP polyA inh, eIF4E 4G PPI, PERK inh)
CN(C)S(=O)(=O)c1cccc(NC(=S)N/N=C/c2ccc(O)c(O)c2O)c1	eIF4H FP inh 57, PABP polyA inh 35, eIF4E 4G PPI 42
CCOc1ccc(S(=O)(=O)N(CC(=O)N/N=C/c2ccc(-c3ccc([N+](=O)[O-])cc3)o2)c2ccccc2)cc1	eIF4H FP inh 78.8, PABP polyA inh 22.1
O=C(Cn1cnc2ccccc21)N/N=C/c1ccc([N+](=O)[O-])cc1	none
Oc1c(C(c2ccc(Cl)cc2)N2CCCC2)cc(Cl)c2cccnc12 (stereo unspecified)	none
O=C(Nc1ccc(F)c(Cl)c1)C1CC(=O)N(Cc2ccccc2)C1 (stereo unspecified)	none (no result: eIF4E 4G PPI, PERK inh)
COc1ccc(-c2ccc(-c3noc(-c4ccccc4C)n3)c(OC)n2)cc1	none
COC(=O)c1c(NC(=O)C2C3CCC(C3)C2C(=O)O)sc2c1CCCCC2 (stereo unspecified)	MLLE-PAM2 inh 41.4
O=C(O)c1ccc(NC(=S)Nc2ccccc2)cc1	none
O=C1CC(c2ccccc2)Sc2nc3ccccc3n21 (stereo unspecified)	none
Cc1cn(Cc2ccccc2Cn2cc(C)c(=O)[nH]c2=O)c(=O)[nH]c1=O	none
O=C(OCCCN1CCOCC1)c1ccc(O)c(O)c1	PERK inh 3.4
CCN(CC)CCCN1C(=O)C(=O)/C(=C(/O)c2ccc(C)cc2)C1c1ccccn1 (stereo unspecified)	eIF4H FP inh 3.1, PABP polyA inh 55.6
O=C(N/N=C/c1ccncc1)c1ccccn1	none (no result: eIF4E 4G PPI, PERK inh)
COc1cc(NC(=S)Nc2ccc(N(C)C(C)=O)cc2)cc(OC)c1	MLLE-PAM2 inh 36
Cc1ccc(C)n1-c1nccc(-c2cccs2)n1	eIF4H FP inh 90.6, PABP polyA inh 31.7
COc1ccc(C(=O)NCC(=O)OC2CCCCC2=O)cc1 (stereo unspecified)	PERK inh 3.6
CC(=O)c1ccc(NC(=O)C2CCCNC2=O)cc1 (stereo unspecified)	MLLE-PAM2 inh 40
